DENV2 CPE rescue – inhibitors of DENV2 cytopathic effect, primary screen, cell-based, plate reader, single concentration; DENV2-infected cells, cytopathic effect rescue; CPE inhibition, % at 9.99 µM; hit rate 1.7% among 350,000; AID 651640, 2012; in the data active = CPE inhibition above about 20%, passing the limit was not always enough; inconclusive = no clear call, values can overlap the other calls; tested in BHK-21 cells;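 note: 0% = median of neutral control wells and 100% = median of positive control wells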
C2C12 statin – suppressors of statin myotoxicity in C2C12 myotubes, primary screen, cell-based, single point, plate reader. C2C12 myotubes + simvastatin, ATP luminescence, 48 h; scaled: DMSO 0, geranylgeraniol control 100. rescue of ATP level, % at 7.49 µM. hit rate 0.78% among 330,000. AID 602340, 2012;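 active = mean ATP rescue above about 67%, or every replicate alone reaching that limit, limit read from the data, passing the limit was not always enough; inconclusive = no clear call, values can overlap the other calls; inactive = mean under the limit and some replicate under it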;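 note: myotubes were challenged with 10 µM simvastatin during compound exposure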
miR122 inh – miR-122 Renilla sensor signal increase in Huh7, primary screen, miR-122 inhibitor project, cell-based, single point, plate reader; hit rate 0.3% among 340,000; Huh7 miR-122 Renilla luciferase sensor, 48 h; neutral wells = 0, positive control = 100; activation (reporter increase), % at 12.5 µM;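 active = mean replicate activation score at least 90 and every replicate individually at or above 90; inconclusive = only one of the two criteria met; inactive = neither criterion met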;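 note: higher luciferase means less miR-122 activity so hits act as miR-122 inhibitors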
PvdQ inh – P. aeruginosa PvdQ acylase inhibitors, primary screen, biochemical, fluorescence, plate reader and imaging, single point; PvdQ acylase [Pseudomonas aeruginosa LESB58]; purified PvdQ acylase; inhibition, % at 10 µM; hit rate 0.063% among 340,000; AID 488965, 2010; in the data active = inhibition above about 30%, passing the limit was not always enough; inconclusive = no clear call, values can overlap the other calls;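 note: 0% = vehicle neutral wells and 100% = reference inhibitor wells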
PGC1a acetyl inh – inhibitors of PGC1a acetylation signal, primary screen, cell-based, U2OS, AlphaScreen, inhibitor mode. inhibition, % at 15.6 µM. hit rate 0.17% among 350,000. AlphaScreen anti-acetyl-lysine; with virally co-expressed GCN5 acetyltransferase;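 active = every replicate shows inhibition of at least 40%; inconclusive = mean inhibition at least 40% but some replicate below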;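 note: 0% = neutral control wells and 100% = positive control wells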
* hit, by the source's call; ? = inconclusive; . = no result shown; ! = not active in a repeat; [ ] = remark or other dose. In the library only some 2.2% were active in any assay of this set; here they are far more common.

SMILES	DENV2 CPE rescue	C2C12 statin	miR122 inh	PvdQ inh	PGC1a acetyl inh
Cc1ccc([C@@H]2CC=C(C(=O)O)[C@H](c3ccccc3F)N2S(=O)(=O)c2ccc(C)cc2)cc1	-6	10	.	-7	.
CC(C)NC(=O)Nc1cccc2c1O[C@H](CN(C)C(=O)Nc1ccc(F)cc1)[C@H](C)CN([C@@H](C)CO)C2=O	-10	5	-13[16.7 µM]	.	-3
Brc1ccc2ncnc(NCc3ccccc3)c2c1	.	11	9	21	42*
C[C@@H]1CN([C@@H](C)CO)C(=O)c2cc(C#CC(C)(C)O)cnc2O[C@H]1CN(C)Cc1cncnc1	64*	-15	3[16.7 µM]	.	-6
COC(=O)c1c(NC(C)=O)sc(Cc2ccccc2)c1C	.	11	153*	-1	-6
Cc1ccccc1-c1cc(C(=O)O)nn1CC1CC(c2cccc([N+](=O)[O-])c2)=NO1 (centres undefined)	126*	3	.	1	.
CN(C)CC(=O)N[C@@H]1CC[C@@H](CCNC(=O)C2CCC2)O[C@H]1CO	?	-2	.	.	2
CCN(CC)S(=O)(=O)c1ccc2[nH]c(=O)cc(C(=O)NCC(c3ccco3)N3CCCC3)c2c1 (centres undefined)	27*	7	-3	-10	10
C/C=C/c1ccccc1[C@H]1[C@H](C#N)N(C(=O)CN2CCOCC2)[C@H]1CO	-7	.	.	.	8
CC1(C)CC(=O)c2cnc(NC(=O)CCc3ccccc3)nc2C1	.	93*	-3	0	7
Cc1noc(C)c1S(=O)(=O)Nc1ccc2c(c1)C(=O)N([C@H](C)CO)C[C@H](C)[C@@H](CN(C)CC1CC1)OCCCC[C@@H](C)O2	7	.	21[16.7 µM]	.	12
CCOC(=O)c1cc2c(s1)-c1c(C)cccc1OC2	7	5	0	68*	-18
C[C@@H]1CN([C@@H](C)CO)C(=O)c2cc(C3=CCCCC3)cnc2O[C@H]1CN(C)C(=O)c1cccnc1	-1	-3	.	.	0
C[C@H](CO)N1C[C@H](C)[C@H](CN(C)Cc2ccncc2)OCCCC[C@H](C)Oc2ccc(NS(C)(=O)=O)cc2C1=O	.	25	8[16.7 µM]	.	1
CCS(=O)(=O)N1CC2(C1)[C@@H](c1ccccc1)[C@@H](CO)N2CC1CCCC1	-1	.	.	.	-16
Fc1ccc(CNc2ccccn2)cc1	6	-5	-1	-10	24
C/C(=N\NC(=O)c1cc(C)[nH]n1)c1cccs1	-7	-3	-3	-2	-2
Cc1ccc(S(=O)(=O)N[C@H]2CC[C@H](CCNC(=O)C3CCCC3)O[C@@H]2CO)cc1	72*	1	-16[16.7 µM]	.	2
C[C@H]1CCCCO[C@@H](CN(C)C(=O)c2ccccc2)[C@@H](C)CN([C@@H](C)CO)C(=O)c2cc(NC(=O)Nc3ccc(F)cc3)ccc2O1	22*	.	-8[16.7 µM]	.	?
COc1ccc(S(=O)(=O)Nc2ccc3c(c2)CC(=O)N([C@@H](C)CO)C[C@H](C)[C@@H](CN(C)Cc2ccncc2)O3)cc1	4	1	1[16.7 µM]	.	-5
CN(C)C(=O)c1cccc(-c2ccccc2[C@@H]2[C@H](C#N)N(C(=O)C3CCCC3)[C@H]2CO)c1	11	.	.	.	-6
CC(C)NC(=O)Nc1ccc2c(c1)CC(=O)N([C@@H](C)CO)C[C@H](C)[C@H](CN(C)C(=O)Nc1ccc3c(c1)OCO3)O2	-3	-9	6[16.7 µM]	.	1
CN(C)CC(=O)Nc1ccc2c(c1)[C@H]1C[C@@H](CC(=O)NC3CCCC3)O[C@H](CO)[C@H]1O2	-2	4	-9[16.7 µM]	.	2
CCC(=O)N1CC2(CN(S(C)(=O)=O)C2)c2c(n(C)c3cc(OC)ccc23)[C@@H]1CO	17	.	.	.	5
C[C@@H]1CN([C@H](C)CO)S(=O)(=O)c2ccc(-c3ccncc3)cc2O[C@@H]1CN(C)C(=O)c1cccc(F)c1	-2	17	2[16.7 µM]	.	-3
SMILES	DENV2 CPE rescue	C2C12 statin	miR122 inh	PvdQ inh	PGC1a acetyl inh
Cc1ccc(C2=NC3(CCCCC3)NC2=S)cc1	22*	.	.	-9	.
O=C(Cc1ccccc1)N[C@H]1C=C[C@@H](CC(=O)N2CCCCC2)O[C@H]1CO	-3	-2	.	.	-6
CCNC(=O)[C@H]1[C@H](CO)[C@H]2Cn3c(ccc(-c4ccccc4)c3=O)[C@H]2N1Cc1ccccn1	10	10	-1[16.7 µM]	.	-1
CCC(=O)Nc1ccc2c(c1)OC[C@H](C)N(Cc1cncnc1)C[C@H](C)[C@H](OC)CN(C)C2=O	.	2	0[16.7 µM]	.	9
c1ccc(-c2csc(-c3ccc(-c4csnn4)cc3)n2)cc1	54*	.	.	-6	.
CN(C)C(=O)c1cccc(-c2ccc([C@H]3[C@H](CO)N4C(=O)CN(C(=O)CC5CC5)C[C@@H]34)cc2)c1	9	.	.	.	-6
S=c1nc[nH]c2c1cnn2Cc1ccccc1	-4	-55	-5	-6	45*
CO[C@H]1CN(C)C(=O)c2ccc(NC(=O)Nc3ccc(C(F)(F)F)cc3)cc2OC[C@H](C)NC[C@@H]1C	68*	.	.	.	-1
Clc1ccc(Sc2oc(/C=N/n3cnnc3)cc2Br)cc1	.	149*	-10	-10	-4
O=C(CCc1ccc(S(=O)(=O)NCCc2ccccc2)cc1)NCc1ccc2c(c1)OCO2	.	1	196*	-15	.
CC(C)(C)NC(=O)C(c1ccc(-c2ccccc2)cc1)n1c(=O)c(-c2ccccc2)nc2ccccc21 (centres undefined)	-11	.	.	.	.
O=C(C[C@@H]1C[C@H]2c3cc(NC(=O)Nc4ccccc4)ccc3O[C@H]2[C@@H](CO)O1)NCc1ccccn1	4	3	2[16.7 µM]	.	2
C[C@H](CO)N1C[C@H](C)[C@H](CN(C)C(=O)Nc2ccc(F)cc2)OCc2ccccc2-c2c(n(C)c3ccccc23)C1=O	73*!	1	31	.	-14
Cc1cccc(NS(=O)(=O)c2nnc(NC(=O)c3ccc(Cl)cc3)s2)c1	-3	1	4	-13	-8
Cc1ccc(-n2c(C)cc(C(=O)COC(=O)C3=NNC(=O)CC3)c2C)cc1	.	3	3	-10	-3
CCCC#Cc1ccc([C@H]2[C@@H](CO)N3C(=O)CN(C(=O)NC4CCCC4)C[C@@H]23)cc1	31*	.	.	.	-16
CCCNC(=O)Nc1ccc2c(c1)OC[C@H](C)N(C(=O)c1ccccc1F)C[C@@H](C)[C@H](OC)CN(C)C2=O	40*	-8	.	.	11
COc1ccc(S(=O)(=O)N(C)C[C@H]2Oc3ccc(NS(=O)(=O)c4cccs4)cc3C(=O)N([C@@H](C)CO)C[C@H]2C)cc1	16	.	6[16.7 µM]	.	0
CC(=O)N1[C@H](CO)[C@@H]2c3ccccc3N(S(=O)(=O)c3cccc(C)c3)C[C@@H]21	15	19	8[16.7 µM]	.	-3
Cn1nc(C(=O)Nc2ccc(S(=O)(=O)N3CCCCC3)cc2)ccc1=O	.	96*	3	-6	5
C[C@H](CO)N1C[C@H](C)[C@@H](CN(C)CC2CCCCC2)Oc2c(NC(=O)c3ccncc3)cccc2C1=O	5	-19	127*[16.7 µM]	.	.
C[C@H](CO)N1C[C@H](C)[C@@H](CN(C)S(=O)(=O)c2ccc(Cl)cc2)Oc2ccc(NS(C)(=O)=O)cc2C1=O	.	.	0[16.7 µM]	.	4
COc1ccc(C2(C)NC(=O)N(CC(=O)c3cc(C)n(C4CC4)c3C)C2=O)cc1 (centres undefined)	37*	-1	5	-7	13

Compound activity: PubChem BioAssay, Broad Institute
